From PubChem
Bead autofluor: compound fluorescence in toxin protease inhibitor counterscreen; compound autofluorescence counterscreen, microsphere flow cytometry; active compounds read high; fluorescence intensity (concentration not given with the values); hit rate 3.1% among 360,000; in the data active = fluorescence intensity above about 16000; inconclusive = no clear call, values can overlap the other calls
Anthrax LF inh2: blocks Bacillus anthracis lethal factor protease; P15917; multiplex microsphere protease cleavage assay, LF; inhibition, % at 10 µM; hit rate 0.12% among 360,000; AID 588501; note: plate controls were buffer without enzyme for full effect and enzyme alone for no effect
Target sequence (P15917 whole entry, looked up): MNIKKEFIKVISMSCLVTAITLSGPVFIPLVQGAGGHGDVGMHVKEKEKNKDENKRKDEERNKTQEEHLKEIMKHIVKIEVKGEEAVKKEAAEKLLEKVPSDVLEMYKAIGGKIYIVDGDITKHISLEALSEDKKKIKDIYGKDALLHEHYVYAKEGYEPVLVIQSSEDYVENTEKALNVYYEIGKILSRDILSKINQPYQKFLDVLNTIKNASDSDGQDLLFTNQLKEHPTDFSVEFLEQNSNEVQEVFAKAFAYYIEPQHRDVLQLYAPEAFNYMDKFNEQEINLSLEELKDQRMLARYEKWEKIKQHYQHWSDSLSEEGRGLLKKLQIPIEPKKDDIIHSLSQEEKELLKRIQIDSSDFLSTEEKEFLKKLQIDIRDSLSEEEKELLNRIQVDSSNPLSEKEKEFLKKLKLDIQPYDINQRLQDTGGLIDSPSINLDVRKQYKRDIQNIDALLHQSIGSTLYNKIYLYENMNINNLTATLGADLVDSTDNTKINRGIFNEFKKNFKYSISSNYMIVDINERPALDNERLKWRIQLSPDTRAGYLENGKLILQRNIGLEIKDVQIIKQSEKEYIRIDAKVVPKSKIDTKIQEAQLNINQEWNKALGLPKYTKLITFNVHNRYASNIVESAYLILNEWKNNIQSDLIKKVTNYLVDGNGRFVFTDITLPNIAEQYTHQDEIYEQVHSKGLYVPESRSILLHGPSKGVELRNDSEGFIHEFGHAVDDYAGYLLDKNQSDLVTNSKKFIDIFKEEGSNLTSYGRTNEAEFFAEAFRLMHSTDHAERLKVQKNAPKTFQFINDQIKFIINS
BoNT F protease: inhibitors of Botulinum neurotoxin F light chain protease; inhibition, % at 10 µM; Multiplex microsphere protease cleavage assay, flow cytometry; hit rate 0.22% among 360,000; AID 588497; in the data active = inhibition above about 35%, passing the limit was not always enough; inconclusive = no clear call, values can overlap the other calls; note: plate controls were buffer without enzyme for full effect and enzyme alone for no effect
BoNT-A LC inh2: inhibitors of Botulinum neurotoxin A light chain protease; inhibition, % at 10 µM; AID 588499; hit rate 0.17% among 360,000; multiplex microsphere protease substrate cleavage, flow cytometry; note: plate controls were buffer without enzyme for full effect and enzyme alone for no effect
CCHF vOTU inh: blocks the CCHF virus ovarian tumor domain protease; CCHFV vOTU protease, Pep-AMC fluorescence; AID 651958; inhibition, % at 11.5 µM; hit rate 0.55% among 370,000; in the data active = inhibition above about 30%; note: 0% = vehicle wells with enzyme and 100% = no enzyme wells
SARS 3CLpro inh: SARS-CoV 3CLpro protease inhibition | inhibition, % at 6 µM | recombinant SARS-CoV 3CLpro, quenched FRET peptide cleavage | hit rate 0.14% among 290,000; in the data active = inhibition above about 12%
Active calls of the source: *; ? = inconclusive; . = no result given. Rows were chosen to be rich in hits. Some 3.9% of all compounds tested hit in one or more screens of this group. Cut-off read from the data, not from the text of the source, unless noted: active = inhibition above about 30%; inconclusive = no clear call, values can overlap the other calls; inactive = below that.

SMILES	Bead autofluor	Anthrax LF inh2	BoNT F protease	BoNT-A LC inh2	CCHF vOTU inh	SARS 3CLpro inh
CC(=O)c1c(C(C)=O)c(C)n(-c2nc(-c3ccc(Br)cc3)c(C)s2)c1C	17033*	-9.5	-8.2	-2.9	4.0	1.2
CC(C)(C)c1nc(NCCN2CCOCC2)c2nnn(Cc3ccccc3Cl)c2n1	23490*	-2.3	-1.4	-0.5	-4.4	-0.3
CCCN1CCCc2cc(CN)ccc21	5923	-20.4	-71.4	2.7	99.9*	-4.0
O=[N+]([O-])c1ccc(Cl)c(/C=N/NC(=S)Nc2ccccc2)c1	16957*	-3.8	-4.3	?	-0.2	1.5
Cc1ccc(S(=O)(=O)NCCC(=O)NC2CCCC2)cc1	20213*	0.7	1.7	?	-13.1	-3.6
CCCn1c(=S)[nH]c2cc(OC)c(OC)cc2c1=O	22976*	-1.4	-2.4	-0.8	.	-1.4
CC(C)N(C(=O)COC(=O)c1cc(Cl)cc(Cl)c1N)C(C)C	21720*	-0.6	-9.2	-6.8	1.0	2.5
Cc1cc(C)n2nc(-c3cnn(C)c3C(F)(F)F)cc2n1	19076*	-7.2	2.7	?	10.5	-2.0
COc1ccc(/C=C2\CC3(OC(=O)c4ccco4)CCCN2C3)cc1 (centres undefined)	.	.	.	.	-2.2	.
Fc1ccccc1N1CCN(Cc2ccc3c(c2)OCO3)CC1	21279*	0.3	3.3	3.5	16.4	-2.5
O=C(CN1CCCCCC1)Nc1cccc(Br)c1	20288*	0.3	-1.3	-1.7	-2.3	0.1
COC(=O)[C@H](C(C)C)N(CCCc1cn(Cc2ccc(C)cc2)nn1)S(=O)(=O)c1ccc(F)cc1Br	.	.	.	.	8.4	.
CCNC(=O)N1CCN(c2ccc(N3CCN(C(=O)NCC)[C@H](C)C3)c(C)c2)[C@@H](C)C1	.	.	.	.	15.0	.
CCOC(=O)c1nnn(-c2nonc2N)c1CNc1ccccc1	5639	-0.1	6.5	-0.5	1.8	-0.8
O=C(NCc1ccc(OC(F)(F)F)cc1)c1cccc2c1C(=O)c1ccc(N3CCCC3)cc1S2(=O)=O	2925	3.7	5.5	3.0	-4.0	.
CCOC(=O)C1CCCN(Cc2cc(Br)c(OC)cc2OC)C1 (centres undefined)	22833*	-1.4	-0.3	-0.1	-13.0	-6.0
Cc1occc1C(=O)N1CCN(C(c2ccccc2)c2ccccc2)CC1	22960*	-0.9	-0.9	-1.2	4.8	-5.5
Cc1ccc2nc(C3CCN(C(=O)NCc4ccccc4)CC3)[nH]c2c1	17071*	-5.3	-4.8	-2.9	15.1	3.3
O=C(NCC1CCCO1)c1cnc(Cl)c(Cl)c1 (centres undefined)	3554	32.1*	13.9	1.7	0.4	1.4
CCn1c(=O)c(C(=O)NCc2ccccc2)c(O)c2ccccc21	3293	47.9*	6.6	-1.3	-11.6	4.2
COc1ccc(C(C)c2cn(C)c3ccccc23)cc1 (centres undefined)	.	.	.	.	0.5	.
COc1ccc(-c2cc(NC(=O)Cc3c[nH]c4ccccc34)ccc2Nc2cccnc2)c(OC)c1	.	.	.	.	-4.2	.
OC(CNC1CCCC1)COc1c(F)cc(Br)cc1F (centres undefined)	16538*	-3.8	-0.4	0.3	-0.6	3.2
O=C1C2C(c3ccccc3)C=CC(c3ccccc3)C2C(=O)N1CCO (centres undefined)	9194	-2.2	15.0	1.6	9.8	4.1
O=C(NCC1CCCC(CNC(=O)N2CCc3ccccc32)C1)N1CCc2ccccc21 (centres undefined)	21215*	-4.4	-1.2	0.5	-12.3	2.4
SMILES	Bead autofluor	Anthrax LF inh2	BoNT F protease	BoNT-A LC inh2	CCHF vOTU inh	SARS 3CLpro inh
Cc1ccsc1C1Nc2ccc3ncccc3c2C2=C1C(=O)CC(C)(C)C2 (centres undefined)	16347*	0.3	-0.9	?	-0.7	5.1
COc1cc2c(cc1NC(=O)CSc1nnc(-c3cccc(Cl)c3)n1Cc1ccco1)oc1ccccc12	.	.	.	.	-4.7	.
Cc1ccc(S(=O)(=O)N2CCC(C(=O)N3CCC[C@H]3C(=O)NCc3ccco3)CC2)cc1	16928*	-1.7	-0.1	-0.9	-2.3	-5.6
Cc1ccccc1NC(=O)Cn1nnc(-c2ccc(N3CCOCC3)cc2)n1	22327*	-6.4	-3.5	?	-0.9	6.5
Cc1ccc(S(=O)(=O)c2nc(Nc3ccccc3N3CCOCC3)sc2Cl)cc1	16143*	-0.3	-2.1	1.1	-11.7	1.0
Cc1ccc(S(=O)(=O)NCCCCCC(=O)Nc2ccccc2)cc1	2059	-1.9	-0.4	-0.1	-1.7	0.7
COc1ccc(CNC(=O)c2ccc(Br)o2)cc1	3869	-4.4	-10.9	-0.4	6.6	-5.9
N#Cc1ccc(CSc2nnc(-c3ccccn3)n2-c2ccccc2)cc1	2869	-3.0	-2.9	-0.3	1.8	-0.6
